We go through 14 compounds from the supplement of paper PMC6522484.

± gives the standard deviation of the averaged measurements.

Assay [1] relates to DLD1. In words: cell viability (CellTiter-Glo) relative to plate median (fraction of plate median); higher = more viable cells. The note with it: 5 µM; treatment time 24 h; reporter: 7TFP. The gist of the method: (§1)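 Colorectal cancer lines with stably integrated lentiviral TCF/Wnt firefly luciferase reporters received library compounds at a final 5 µM, 24 h after seeding into 384-well plates, for a 24 h exposure. Reported figures are plate-median-normalised firefly luciferase or CellTiterGlo luminescence per well. They average two independent replicates.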

For assay [2], the system named is HCT116. The assay is described as above. The note with it: 5 µM; treatment time 24 h; reporter: TCF4/Wnt. The gist of the method: as §1
Assay [3] has as its system SW480. The assay is described as above. Conditions: 5 µM; treatment time 24 h; reporter: 7TFP. In outline: as §1
Assay [4] relates to DLD1. In words: TCF/Wnt firefly luciferase reporter signal relative to plate median (fraction of plate median); higher = higher Wnt reporter signal. Conditions: 5 µM; treatment time 24 h; reporter: 7TFP. The gist of the method:
as §1
Background: Reporter assays use an easily measured gene product as a stand-in for the process of interest.

Assay [5] has as its system SW480. The description is as above. Conditions: 5 µM; treatment time 24 h; reporter: 7TFP. The gist of the method:
as §1

`CC(=O)[C@H]1CC[C@H]2[C@@H]3CC[C@H]4C[C@H](O)CC[C@]4(C)[C@H]3CC[C@]12C`: the cell viability in assay [1] was 0.966 ± 0.049; in assay [2], 0.97 ± 0.0057; in assay [3], 0.99 ± 0.014. Further, the results for the “TCF/Wnt firefly luciferase reporter signal” value in assay [4] and in assay [5] were 0.902 ± 0.047 and 0.912 ± 0.059, respectively.
For `C[C@@H](CO)NC(=O)[C@@H]1C=C2c3cccc4[nH]cc(c34)C[C@H]2N(C)C1`, in that order: 0.983 ± 0.067, 1.01 ± 0.061, 0.939 ± 0.052, 1.09 ± 0.099 and 0.98 ± 0.026.
For `O=C1C=CC(=O)c2ccccc21` the same measures were 0.9965 ± 0.005, 1.05 ± 0.042, 0.989 ± 0.12, 1.13 ± 0.057 and 0.963 ± 0.047.
For `O=P1(NCCCl)OCCCN1CCCl` (stereo not given) the same measures were 1.03 ± 0.079, 0.996 ± 0.021, 0.973 ± 0.053, 0.999 ± 0.28 and 0.97 ± 0.086.
As for `O=c1c(O)c(-c2ccc(O)c(O)c2)oc2c(O)c(O)cc(O)c12`, the cell viability in assay [1] is 0.905 ± 0.12; in assay [2] it was 1.1 ± 0.085; in assay [3], 0.9465 ± 0.00071. For the same compound, the “TCF/Wnt firefly luciferase reporter signal” value is 0.9395 ± 0.0035 in assay [4] and 0.916 ± 0.033 in assay [5].
For `CC(C)=CCC[C@]1(C)C=Cc2c(O)c3c(c(CC=C(C)C)c2O1)O[C@]12C(=C[C@@H]4C[C@H]1C(C)(C)O[C@@]2(C/C=C(/C)C(=O)O)C4=O)C3=O` the same measures were 0.965 ± 0.12, 0.993 ± 0.053, 1.09 ± 0.14, 1.05 ± 0.095 and 1.09 ± 0.028.
For `CN(C)C(=O)Oc1cccc([N+](C)(C)C)c1` the same measures were 1.06 ± 0.089, 0.979 ± 0.017, 1.01 ± 0.017, 1.03 ± 0.15 and 1.09 ± 0.021.
For `O=C(O)CCC1NCC2CC1CN1CCCCC21` (stereo not given), in that order: 0.999 ± 0.044, 1.08 ± 0.042, 0.971 ± 0.023, 1.27 ± 0.28 and 1.11 ± 0.078.
For the compound `Oc1ccc(Cl)cc1Cc1cc(Cl)ccc1O`, the cell viability was found to be 0.881 ± 0.12 in assay [1], 0.868 ± 0.0092 in assay [2] and 1.03 ± 0.035 in assay [3]. Further, the “TCF/Wnt firefly luciferase reporter signal” value in assay [4] was 0.883 ± 0.17; in assay [5] it was 0.953 ± 0.081.
As to `C[N+]1(C)CCCC(OC(=O)C(O)(c2ccccc2)c2ccccc2)C1` (stereo not given), the values for the cell viability in assay [1], in assay [2] and in assay [3] were 0.965 ± 0.036, 0.936 ± 0.063 and 1.01 ± 0.014, respectively. In addition, the “TCF/Wnt firefly luciferase reporter signal” value in assay [4] amounted to 1.05 ± 0.014; in assay [5], 0.957 ± 0.043.
For `CC(=O)O[C@@H]1C[C@H]2C(C)(C)C(=O)C=C[C@]2(C)[C@H]2CC[C@]3(C)C(=CC(=O)O[C@H]3c3ccoc3)[C@@]21C` the same measures were 0.99 ± 0.086, 0.997 ± 0.075, 0.963 ± 0.016, 1.03 ± 0.1 and 0.975 ± 0.05.
For `C=CC[C@]1(O)CC[C@H]2[C@@H]3CCC4=CC(=O)CCC4=C3C=C[C@@]21C`, in that order: 1.11 ± 0.16, 0.961 ± 0.052, 0.963 ± 0.081, 0.945 ± 0.078 and 0.9875 ± 0.00071.
For `COC(=O)C(c1ccccc1)C1CCCCN1` (stereo not given) the same measures were 1.025 ± 0.0071, 1.05 ± 0.064, 1.01 ± 0.035, 1.03 ± 0.021 and 1.04 ± 0.088.
With `COP(=O)(OC)OC=C(Cl)Cl`, the cell viability in assay [1] amounted to 1.05 ± 0.014; in assay [2], 0.94 ± 0.099; in assay [3], 0.994 ± 0.037. Also, the entries for the “TCF/Wnt firefly luciferase reporter signal” value in assay [4] and in assay [5] were 1.04 ± 0.18 and 1.03 ± 0.028, respectively.
